The campaign covered roughly 5,500 compounds. About 2,000 (36%) were called active. Inconclusive results (about 18%) are left out. Cut-off read from the data, not from the text of the source: active = normalized growth mostly below about 0.91 (no sharp cut-off); inconclusive = no clear call, values can overlap the other calls; inactive = mostly above about 0.92. Some of the results follow.
Assay: chemical genetic growth profiling, strain panel (AID 1159580);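 note: tested at 20 µM; growth read once vehicle control cultures reached saturation at 30 °C; 1 = growth at the plate median or of vehicle wells; lower values mean less growth of the strain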
Settings: growth OD
[1] = S. cerevisiae deletion strains, locus YAL013W, strain DEP1, hits give low values
[2] = S. cerevisiae deletion strains, locus YBR229C, strain ROT2, hits give low values
[3] = S. cerevisiae deletion strains, locus YDL101C, strain DUN1, hits give low values
[4] = S. cerevisiae deletion strains, locus YDR150W, strain NUM1, hits give low values
[5] = S. cerevisiae deletion strains, locus YEL061C, strain CIN8, hits give low values
[6] = S. cerevisiae deletion strains, locus YGR078C, strain PAC10, hits give low values
[7] = S. cerevisiae deletion strains, locus YHR030C, strain SLT2, hits give low values
[8] = S. cerevisiae deletion strains, locus YHR087W, strain rtc3, hits give low values
[9] = S. cerevisiae deletion strains, locus YJL187C, strain SWE1, hits give low values
[10] = S. cerevisiae deletion strains, locus YJR043C, strain POL32, hits give low values
[11] = S. cerevisiae deletion strains, locus YJR075W, strain HOC1, hits give low values
[12] = S. cerevisiae deletion strains, locus YKL190W, strain CNB1, hits give low values
[13] = S. cerevisiae deletion strains, locus YLR039C, strain RIC1, hits give low values
[14] = S. cerevisiae deletion strains, locus YLR058C, strain SHM2 (second series), hits give low values
[15] = S. cerevisiae deletion strains, locus YLR085C, strain ARP6, hits give low values
[16] = S. cerevisiae deletion strains, locus YLR262C, strain YPT6, hits give low values
[17] = S. cerevisiae deletion strains, locus YML094W, strain GIM5, hits give low values
[18] = S. cerevisiae deletion strains, locus YMR219W, strain ESC1, hits give low values
[19] = S. cerevisiae deletion strains, locus YMR263W, strain SAP30, hits give low values
[20] = S. cerevisiae deletion strains, locus YMR307W, strain GAS1, hits give low values
[21] = S. cerevisiae deletion strains, locus YNL153C, strain GIM3, hits give low values
[22] = S. cerevisiae deletion strains, locus YNL298W, strain CLA4 (second series), hits give low values
[23] = S. cerevisiae deletion strains, locus YNL322C, strain KRE1, hits give low values
[24] = S. cerevisiae deletion strains, locus YNR030W, strain Alg12, hits give low values
[25] = S. cerevisiae deletion strains, locus YPL055C, strain LGE1, hits give low values
[26] = S. cerevisiae deletion strains, locus YPL241C, strain CIN2, hits give low values
[27] = S. cerevisiae deletion strains, locus YPR135W, strain CTF4, hits give low values
[28] = S. cerevisiae strains, strain wild type, hits give low values
[29] = S. cerevisiae deletion strains, locus YDL134C, strain PPH21, hits give low values
[30] = S. cerevisiae deletion strains, locus YNL128W, strain TEP1, hits give low values
[31] = S. cerevisiae deletion strains, locus YOL006C, strain TOP1, hits give low values
[32] = S. cerevisiae deletion strains, locus YGR229C, strain SMI1, hits give low values

Measured: normalized growth

NC(N)=NC(N)=Nc1cc(C(F)(F)F)cc(C(F)(F)F)c1
inactive: [1] 1 | [2] 0.999 | [3] 0.992 | [4] 0.998 | [5] 1.02 | [6] 0.995 | [7] 0.983 | [8] 0.99 | [9] 1 | [10] 1.01 | [11] 0.977 | [12] 1.01 | [13] 1.01 | [14] 1.01 | [15] 1.03 | [16] 1.01 | [17] 0.956 | [18] 1 | [19] 1.01 | [20] 0.963 | [21] 0.993 | [22] 0.988 | [23] 0.987 | [24] 1.01 | [25] 0.999 | [26] 1.12 | [27] 1 | [28] 1.01

NC(=NS(=O)(=O)c1cc(C(F)(F)F)cc(C(F)(F)F)c1)c1cccs1
active: [11] 0.89 | [13] 0.561 | [16] 0.578
inactive: [1] 0.975 | [2] 0.977 | S. cerevisiae deletion strains, locus YCL061C, strain MRC1, hits give low values 0.996 | [3] 0.994 | [29] 0.984 | [4] 0.969 | [5] 0.934 | [6] 0.963 | [7] 0.975 | [8] 1.01 | [9] 0.987 | [10] 0.957 | [14] 0.967 | [15] 0.928 | [17] 0.927 | [18] 0.982 | [19] 0.978 | [30] 1 | [21] 0.991 | [22] 0.933 | [23] 0.977 | [24] 0.942 | [31] 0.949 | [25] 0.9 | [26] 0.946 | [27] 0.877 | [28] 0.978

CN1CCCC12NCCc1c2[nH]c2ccccc12 (stereo unspecified)
inactive: [1] 0.993 | [2] 1 | [3] 1 | [4] 0.98 | [5] 0.998 | [6] 0.993 | [32] 0.997 | [7] 0.981 | [8] 0.986 | [10] 0.999 | [11] 0.973 | [13] 0.976 | [14] 0.987 | [15] 0.991 | [16] 0.976 | [17] 1.06 | [18] 1.01 | [19] 0.985 | [21] 1 | [22] 0.982 | [23] 1 | [24] 0.965 | [25] 1.01 | [26] 0.969 | [27] 1.03

c1ccc2c3c([nH]c2c1)CNCC3
inactive: S. cerevisiae deletion strains, locus YBR021W, strain FUR4, hits give low values 1.01 | [2] 0.999 | S. cerevisiae deletion strains, locus YCL029C, strain bik1, hits give low values 1.02 | S. cerevisiae deletion strains, locus YDL035C, strain GPR1, hits give low values 0.991 | S. cerevisiae deletion strains, locus YDL074C, strain BRE1, hits give low values 1.01 | [3] 1.01 | S. cerevisiae deletion strains, locus YDL185W, strain tfp1, hits give low values 1.01 | S. cerevisiae deletion strains, locus YDL192W, strain arf1, hits give low values 0.997 | S. cerevisiae deletion strains, locus YDR101C, strain arx1, hits give low values 1.02 | [4] 1 | S. cerevisiae deletion strains, locus YDR162C, strain NBP2, hits give low values 0.965 | S. cerevisiae deletion strains, locus YDR318W, strain mcm21, hits give low values 0.979 | S. cerevisiae deletion strains, locus YDR388W, hits give low values 0.997 | S. cerevisiae deletion strains, locus YDR502C, strain sam2, hits give low values 1.01 | [5] 0.997 | S. cerevisiae deletion strains, locus YER110C, hits give low values 1 | S. cerevisiae deletion strains, locus YER155C, strain BEM2, hits give low values 1.01 | S. cerevisiae deletion strains, locus YER167W, strain BCK2, hits give low values 0.999 | S. cerevisiae deletion strains, locus YGL078C, strain dbp3, hits give low values 0.997 | S. cerevisiae deletion strains, locus YGL086W, strain mad1, hits give low values 1.02 | S. cerevisiae deletion strains, locus YGL248W, strain PDE1, hits give low values 0.994 | [6] 1 | S. cerevisiae deletion strains, locus YGR135W, strain pre9, hits give low values 0.97 | S. cerevisiae deletion strains, locus YGR252W, strain gcn5, hits give low values 0.906 | [7] 1 | S. cerevisiae deletion strains, locus YHR079C, strain IRE1 (second series), hits give low values 1.01 | S. cerevisiae deletion strains, locus YHR094C, strain hxt1, hits give low values 1 | S. cerevisiae deletion strains, locus YHR129C, strain ARP1, hits give low values 1.01 | S. cerevisiae deletion strains, locus YHR200W, strain rpn10, hits give low values 1 | S. cerevisiae deletion strains, locus YIL066C, strain RNR3, hits give low values 1 | S. cerevisiae deletion strains, locus YIL073C, strain SPO22, hits give low values 1.05 | S. cerevisiae deletion strains, locus YIL125W, strain kgd1, hits give low values 1.02 | S. cerevisiae deletion strains, locus YIR030C, strain dcg1, hits give low values 1.01 | S. cerevisiae deletion strains, locus YJL095W, strain BCK1, hits give low values 0.987 | S. cerevisiae deletion strains, locus YJL134W, strain LCB3, hits give low values 0.999 | S. cerevisiae deletion strains, locus YJL168C, strain set2, hits give low values 1 | S. cerevisiae deletion strains, locus YJL187C, strain SWE1 (second series), hits give low values 0.997 | [10] 1.01 | S. cerevisiae deletion strains, locus YKL009W, strain mrt4, hits give low values 1.01 | S. cerevisiae deletion strains, locus YKL068W, hits give low values 1 | S. cerevisiae deletion strains, locus YKL085W, strain MDH1 (second series), hits give low values 1 | S. cerevisiae deletion strains, locus YKL085W, strain MDH1, hits give low values 1 | [12] 1 | S. cerevisiae deletion strains, locus YKR001C, strain vps1, hits give low values 1.02 | [13] 1.01 | S. cerevisiae deletion strains, locus YLR058C, strain SHM2, hits give low values 0.985 | S. cerevisiae deletion strains, locus YLR102C, strain apc9, hits give low values 1 | [16] 0.993 | S. cerevisiae deletion strains, locus YLR268W, strain sec22, hits give low values 1.03 | S. cerevisiae deletion strains, locus YLR330W, strain CHS5, hits give low values 1.01 | S. cerevisiae deletion strains, locus YLR342W, strain FKS1 (second series), hits give low values 0.976 | S. cerevisiae deletion strains, locus YLR371W, strain rom2, hits give low values 1.02 | S. cerevisiae deletion strains, locus YLR418C, strain cdc73, hits give low values 0.96 | S. cerevisiae deletion strains, locus YML016C, strain PPZ1, hits give low values 0.997 | S. cerevisiae deletion strains, locus YML032C, strain rad52, hits give low values 0.966 | S. cerevisiae deletion strains, locus YML124C, strain tub3, hits give low values 0.996 | S. cerevisiae deletion strains, locus YMR078C, strain ctf18, hits give low values 1.02 | S. cerevisiae deletion strains, locus YMR223W, strain ubp8, hits give low values 0.972 | [19] 1 | [20] 1.02 | S. cerevisiae deletion strains, locus YNL067W, strain RPL9B, hits give low values 1 | [30] 1.01 | [21] 0.997 | S. cerevisiae deletion strains, locus YNL233W, strain BNI4, hits give low values 1 | S. cerevisiae deletion strains, locus YNL250W, strain rad50, hits give low values 1.01 | S. cerevisiae deletion strains, locus YNL271C, strain bni1, hits give low values 1.01 | S. cerevisiae deletion strains, locus YNL298W, strain CLA4, hits give low values 0.99 | S. cerevisiae deletion strains, locus YNL307C, strain MCK1, hits give low values 1.01 | S. cerevisiae deletion strains, locus YNR052C, strain pop2, hits give low values 0.971 | [31] 1.06 | S. cerevisiae deletion strains, locus YOL012C, strain htz1 0.744 | S. cerevisiae deletion strains, locus YOL147C, strain pex11, hits give low values 1 | S. cerevisiae deletion strains, locus YOR061W, strain CKA2, hits give low values 0.998 | S. cerevisiae deletion strains, locus YOR069W, strain VPS5, hits give low values 1 | S. cerevisiae deletion strains, locus YOR136W, strain idh2, hits give low values 1.02 | S. cerevisiae deletion strains, locus YOR144C, strain elg1, hits give low values 1.01 | S. cerevisiae deletion strains, locus YOR184W, strain ser1, hits give low values 1 | S. cerevisiae deletion strains, locus YOR316C, strain cot1, hits give low values 1.01 | [25] 0.983 | [26] 0.988 | S. cerevisiae deletion strains, locus YPR119W, strain clb2, hits give low values 1.01 | S. cerevisiae deletion strains, locus YPR141C, strain kar3, hits give low values 1.01 | S. cerevisiae deletion strains, locus YPR163C, strain tif3, hits give low values 1.01 | S. cerevisiae deletion strains, locus YPR167C, strain met16, hits give low values 0.992 | S. cerevisiae deletion strains, strain wtn01, hits give low values 1.03 | [28] 0.989

c1ccc2c(c1)CCc1c-2[nH]c2ccccc12
active: [1] 0.641 | [2] 0.682 | [3] 0.62 | [29] 0.461 | [4] 0.704 | [5] 0.415 | [6] 0.732 | [32] 0.735 | [7] 0.137 | [8] 0.748 | [10] 0.751 | [11] 0.562 | [13] 0.162 | [14] 0.827 | [15] 0.109 | [16] 0.142 | [17] 0.467 | [18] 0.783 | [19] 0.634 | [21] 0.7 | [22] 0.23 | [23] 0.91 | [24] 0.418 | [31] 0.115 | [25] 0.322 | [26] 0.416 | [27] 0.294
